Data reported in ChEMBL document CHEMBL4513141, “CO-ADD screening of NIH (USA) - Clinical Collection” (2021).
Entries with a potency or affinity are not part of this list.

tested on: Cryptococcus neoformans; conditions: Concentration 20 uM; ASSAY_TEST Inhibition of Fungal Growth; detection method Resazurin; Absorption (OD600-OD570); plate type 384well; NBS; CORNING #3640

With CN/C(=N\CCSCc1nc[nH]c1C)NC#N [CIMETIDINE] as the molecule, how does the Inhibition read?
The Inhibition was 2.1%.

With CN1CCN(C2=Nc3cc(Cl)ccc3Nc3ccccc32)CC1 [CLOZAPINE] as the molecule, how does the Inhibition read?
The Inhibition was -5.79%.

O=C(O)CCCc1ccc(N(CCCl)CCCl)cc1 [CHLORAMBUCIL] was tested. Which Inhibition did it give?
The Inhibition was 0.85%.

With C[C@]12CCC(=O)C[C@@H]1CC[C@@H]1[C@@H]2CC[C@@]2(C)[C@H]1CC[C@]2(C)O [MESTANOLONE] as the molecule, how does the Inhibition read?
Its Inhibition is 4.57%.

For CCOC(=O)C1(c2ccccc2)CCN(CCC(C#N)(c2ccccc2)c2ccccc2)CC1.Cl [DIPHENOXYLATE HYDROCHLORIDE], which Inhibition is on record?
The Inhibition was -16.2%.

Which Inhibition does the source give for NC(=O)OCCCc1ccccc1 [PHENPROBAMATE] here?
The Inhibition was -1.72%.

How did the Inhibition turn out when CC(=O)CC(c1ccccc1)c1c([O-])c2ccccc2oc1=O.[Na+] (stereo unspecified) [WARFARIN SODIUM] was run?
The Inhibition was 0.59%.

For Cc1nnc2n1-c1ccc(Cl)cc1C(c1ccccc1)=NC2 [ALPRAZOLAM], which Inhibition is on record?
Its Inhibition is -4.87%.

Which Inhibition does the source give for C[N+]1(C)CCC(OC(=O)C(O)(c2ccccc2)C2CCCC2)C1.[Br-] (stereo unspecified) [GLYCOPYRRONIUM BROMIDE] here?
Its Inhibition is -2.52%.

Which Inhibition does the source give for C[C@]12CC[C@H]3[C@@H](CCC4=CC(=O)CC[C@@]43C)[C@@H]1CC[C@@H]2O [TESTOSTERONE] here?
The Inhibition was 1.59%.

Which Inhibition does the source give for CCOC(=O)c1cncn1[C@H](C)c1ccccc1 [ETOMIDATE] here?
The Inhibition was 0.21%.

How did the Inhibition turn out when Nc1nc(F)nc2c1ncn2[C@@H]1O[C@H](CO)[C@@H](O)[C@@H]1O [FLUDARABINE] was run?
Its Inhibition is -5.72%.

With C[C@]12CCC(=O)C=C1CC[C@@H]1[C@@H]2CC[C@@]2(C)[C@H]1CC[C@]2(C)O [METHYLTESTOSTERONE] as the molecule, how does the Inhibition read?
The Inhibition was 0%.

How did the Inhibition turn out when CC[C@@H]1/C=C/C=C/C[C@H](C)[C@@H](O)[C@](C)(O)C(=O)[C@H](C)[C@@H](O)[C@H](C)C(=O)[C@H](C)[C@@H](O)[C@H](C)/C=C/C(=O)O[C@H]2[C@@H](C)[C@@H](CC1)O[C@@]1(CC[C@@H](C)[C@@H](C[C@H](C)O)O1)[C@@H]2C was run?
The Inhibition was -9.53%.

CCOC(=O)c1ncn2c1CN(C)C(=O)c1cc(F)ccc1-2 [FLUMAZENIL] was tested. Which Inhibition did it give?
Its Inhibition is -8.54%.

Which Inhibition does the source give for Br.Br.CN1CC[C@]2(c3cccc(O)c3)Cc3nc4ccccc4cc3C[C@H]2C1.O here?
Its Inhibition is 2.37%.

C[C@H](CCC(=O)O)[C@H]1CC[C@H]2[C@@H]3C(=O)C[C@@H]4CC(=O)CC[C@]4(C)[C@H]3CC(=O)[C@]12C [DEHYDROCHOLIC ACID] was tested. Which Inhibition did it give?
The Inhibition was 2.23%.

For CC1CCC[C@H](O)CCCCCc2cc(O)cc(O)c2C(=O)O1 (stereo partly specified), which Inhibition is on record?
Its Inhibition is -2.51%.

CC(NC(C)(C)C)C(=O)c1cccc(Cl)c1.Cl (stereo unspecified) [BUPROPION HYDROCHLORIDE] was tested. Which Inhibition did it give?
Its Inhibition is 3.12%.

Which Inhibition does the source give for NS(=O)(=O)c1cc(C2(O)NC(=O)c3ccccc32)ccc1Cl (stereo unspecified) [CHLORTHALIDONE] here?
The Inhibition was -1.27%.

How did the Inhibition turn out when N=C(NCc1ccc(Cl)cc1)SCCCc1c[nH]cn1 [CLOBENPROPIT] was run?
Its Inhibition is -0.61%.

For CC(C(=O)O)c1ccc(-c2ccccc2)c(F)c1 (stereo unspecified) [FLURBIPROFEN], which Inhibition is on record?
The Inhibition was -3.5%.

CC(C)[C@]12O[C@H]1[C@@H]1O[C@]13[C@]1(O[C@H]1C[C@H]1C4=C(CC[C@@]13C)C(=O)OC4)[C@@H]2O [TRIPTOLIDE] was tested. Which Inhibition did it give?
Its Inhibition is -8.43%.

Which Inhibition does the source give for Cl.Cl.OCCN1CCN(CCCN2c3ccccc3Sc3ccc(C(F)(F)F)cc32)CC1 [FLUPHENAZINE HYDROCHLORIDE] here?
The Inhibition was -8.76%.

Which Inhibition does the source give for CCC(COC(=O)c1cc(OC)c(OC)c(OC)c1)(c1ccccc1)N(C)C.O=C(O)/C=C\C(=O)O (stereo unspecified) here?
The Inhibition was -7.66%.

With CC(C)C(=O)Nc1ccc([N+](=O)[O-])c(C(F)(F)F)c1 [FLUTAMIDE] as the molecule, how does the Inhibition read?
Its Inhibition is 1.08%.

How did the Inhibition turn out when Cl.NCC(O)c1ccc(O)c(O)c1 (stereo unspecified) was run?
The Inhibition was -2.98%.

For Cl.O=C1c2cccc3c2[C@H](CCC3)CN1[C@@H]1CN2CCC1CC2 [PALONOSETRON HYDROCHLORIDE], which Inhibition is on record?
Its Inhibition is -0.6%.

How did the Inhibition turn out when COC(=O)N1CCN(C(=O)Cc2ccc(Cl)c(Cl)c2)C(CN2CCCC2)C1.O=C(O)/C=C/C(=O)O (stereo unspecified) was run?
Its Inhibition is -1.96%.

With CNCCC(Oc1ccc(C(F)(F)F)cc1)c1ccccc1.Cl (stereo unspecified) [FLUOXETINE HYDROCHLORIDE] as the molecule, how does the Inhibition read?
The Inhibition was -8.4%.

How did the Inhibition turn out when CC(C)CC(N(C)C)C1(c2ccc(Cl)cc2)CCC1 (stereo unspecified) [SIBUTRAMINE] was run?
Its Inhibition is 1.52%.
